Bioassay records: PubChem, National Center for Advancing Translational Sciences (NCATS)
In the library only some 5.2% were active in any assay of this set; here they are far more common.
IDH1 R132H inh = blocks human mutant IDH1 R132H enzyme | O75874 | IDH1-R132H enzyme, NADPH consumption, diaphorase/resazurin fluorescence | Potency, µM (highest dose often 76.6 µM), usual class: inhibitors | 0.093% of 390,000 active | AID 602179; further: nearly all actives have a fitted effect of over 65% in size
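IDH1-R132H (0.5 ug/mL) preincubated 30 min with compound, then NADPH (0.016 mM) and alpha-KG (2 mM) added; 80 min at RT, pH 7.5. Remaining NADPH coupled via diaphorase/resazurin to fluorescence (540/590 nm); concentration-response curves normalized to no-enzyme control.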
Sfp inh = blocks B. subtilis Sfp PPTase activity | Q9F4F7 | Biochemical Sfp PPTase activity, qHTS | Potency, µM, actives largely listed as inhibitors | 3.5% of 310,000 active;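 further: the enzyme is Sfp with the accession as filed and its product quenches rhodamine fluorescence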
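Step 1, compound plus 15 nM Sfp-PPTase, 15 min, room temperature. Step 2, add rhodamine-CoA (5 uM) and BHQ-2-YbbR (12.5 uM). Step 3, read 525/598 nm fluorescence at 0 and 30 min.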
VDR inh = blocks the human vitamin D receptor; P11473; VDR-SRC2-3 peptide fluorescence polarization, 2 h; Potency, µM, actives largely listed as inhibitors; 0.93% of 400,000 active; AID 504847
Target sequence (P11473 whole entry, looked up): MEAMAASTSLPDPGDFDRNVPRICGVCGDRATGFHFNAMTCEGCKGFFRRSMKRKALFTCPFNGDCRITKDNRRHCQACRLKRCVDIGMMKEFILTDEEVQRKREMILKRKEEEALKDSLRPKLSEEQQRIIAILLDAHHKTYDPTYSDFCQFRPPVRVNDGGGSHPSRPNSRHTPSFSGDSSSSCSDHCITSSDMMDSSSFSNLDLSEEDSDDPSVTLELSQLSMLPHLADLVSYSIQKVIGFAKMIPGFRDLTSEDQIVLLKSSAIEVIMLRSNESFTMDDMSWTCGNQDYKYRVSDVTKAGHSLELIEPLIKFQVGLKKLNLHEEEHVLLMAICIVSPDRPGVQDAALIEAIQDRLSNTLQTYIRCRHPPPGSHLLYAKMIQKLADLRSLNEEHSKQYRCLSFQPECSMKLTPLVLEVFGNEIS
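Compounds are added to VDR with labelled SRC2-3 coactivator peptide and held 2 h at room temperature. Inhibition of the VDR–peptide interaction is then read as a change in fluorescence polarization.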
PLK1 PBD block = inhibitors of human PLK1 polo-box domain binding. Plk1 PBD binding of FITC phosphopeptide, fluorescence polarization. Potency, µM, actives largely listed as inhibitors. 2.8% of 360,000 active. AID 720504; further: series mostly up to about 57 µM; nearly all actives have a fitted effect of over 65% in size
TrxR1 substrate = is turned over as a substrate by rat TrxR1. purified TrxR1 substrate turnover, NADPH consumption readout. 0.01% of 390,000 active. Potency, µM (doses to about 114 µM). AID 588456. O89049; further: nearly all actives have a fitted effect of over 50% in size
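Rat TrxR1, dispensed at 90 nM, was prereduced with 400 uM NADPH (final) for 5 min at ~22 deg C, then incubated with compound 15 min before 400 uM selenite. A first-read NADPH fluorescence drop versus no-compound background flagged substrates.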
rTrxR1 inhibitor = rat TrxR1 inhibition | recombinant rTrxR1, NADPH fluorescence consumption, selenite substrate | O89049 | Potency, µM (titrated, usually from 114 µM), actives largely listed as inhibitors | 1% of 390,000 active; further: nearly all actives have a fitted effect of over 65% in size
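Rat TrxR1 (90 nM in the dispensed reagent) was pre-reduced with 400 uM NADPH for 5 min at room temperature, then incubated with compound for 15 min. After 400 uM selenite was added, NADPH fluorescence (Ex 340/Em 450 nm) was followed for 8 min.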
A number is an active result; . = inactive; ? = inconclusive; / = no result given; ! = not confirmed by another sample; [ ] = dose if it differs, or a comment. The call rests on the fitted dose curve; in most records, active means well fitted curve in the direction sought with a large enough effect; inconclusive means small, poorly fitted or top-dose-only effect, or another doubt; inactive means no such curve, though single readings can be large; an effect the other way counts as inactive or inconclusive.

SMILES	IDH1 R132H inh	Sfp inh	VDR inh	PLK1 PBD block	TrxR1 substrate	rTrxR1 inhibitor
Cc1nc(Nc2ccc(Cl)cc2)c2oc3ccccc3c2n1	.	.	?	27µM	.	.
c1ccc2c(c1)CC/C2=N/Nc1nc2ccccc2[nH]1	.	35µM	.	.	.	.
Cc1cccc[n+]1CC(=O)/C=C1\N(C)c2ccccc2C1(C)C	.	.	.	.	.	.
CC1Cn2cc(C(=O)Nc3ccccc3C(F)(F)F)c(=O)c3c(Cl)ccc(c32)O1 (configuration not stated)	.	/	.	/	.	.
Cc1cc(OC(=O)c2ccccc2Cl)cc(=O)n1C	.	.	.	27µM	.	.
CC1CCC(NC(=O)CCS(=O)(=O)c2ccc3c(c2)CC(C)N3C(=O)C2CC2)CC1 (configuration not stated)	.	.	.	29.9µM	.	.
C=C1C=C(C(F)F)n2ncc(C(=O)N3CCc4ccccc4C3)c2N1	/	/	/	/	.	.
COc1ccc(Cc2nc(=S)[nH][nH]2)cc1Br	.	35µM	.	?	.	.
COc1ccc2cc(C[C@@H]3CC[C@@H](CNC(N)=O)O3)ccc2c1	.	/	.	.	.	.
O=C(NC1CCCC1)C(c1ccccc1)n1c(-c2cccc3ccccc23)nc2ccccc21 (configuration not stated)	/	/	/	.	/	/
CC(=O)N1CCc2c(sc3c2c(=O)n(-c2cc(Cl)ccc2C)c(=O)n3C)C1	.	/	.	/	.	.
Cc1ccccc1Oc1nc2c(C)cccn2c(=O)c1/C=C(\C#N)C(=O)NC1CCS(=O)(=O)C1 (configuration not stated)	.	.	40µM	.	.	.
N#CC1(NC(=O)COC(=O)c2ccccc2[N+](=O)[O-])CCCCC1	.	/	.	.	.	.
O=C(CNC(=O)c1sc2ccccc2c1Cl)NCc1cccc(C(F)(F)F)c1	.	/	.	.	.	.
CCCn1c(SCc2ccc(C(=O)OC)o2)nc2ccccc2c1=O	.	.	.	.	.	.
O=C(Nc1cccnc1)c1cccs1	.	.	.	.	.	.
Clc1ccc2c(N/N=C/c3ccc(Br)cc3)ccnc2c1	.	?	.	.	.	.
O=C(O)CN1C(=O)/C(=C\c2cc(Br)ccc2OCc2ccccc2Cl)SC1=S	.	?	?	17µM	.	.
COCC(=O)Nc1sc2c(c1C(=O)OC)CCC(C)C2 (configuration not stated)	.	.	.	.	.	.
NC1=C(c2ccc(F)cc2)C(=O)CS1	.	79.4µM	?	.	.	.
COC(=O)c1c(C)nn(-c2ccc(F)cc2)c1-n1cccc1	/	/	.	/	.	.
COc1cccc([C@@H]2Oc3ccc(OC)cc3C(=O)[C@H]2OC(=O)NCCc2ccc(OC)c(OC)c2)c1	/	.	.	/	/	/
Cn1c(=O)c2[nH]c(-c3ccc(S(=O)(=O)O)cc3)nc2n(C)c1=O	.	.	.	.	.	32µM!
C#CCn1c(=O)n(-c2cccc(Cl)c2C)c(=O)c2c3c(sc21)CN(C(C)=O)CC3	.	/	.	/	.	.
Cc1cc(NC(=O)CN2CCCCC2C)no1 (configuration not stated)	.	.	.	.	.	.
SMILES	IDH1 R132H inh	Sfp inh	VDR inh	PLK1 PBD block	TrxR1 substrate	rTrxR1 inhibitor
Cc1ccc(C(=O)O/N=C(\N)c2cccc([N+](=O)[O-])c2)cc1	.	.	.	.	.	.
O=C(Nc1nc2ccccc2s1)c1ccc2sc([C@H]3C[C@H](O)[C@@H](CO)O3)nc2c1	/	/	/	.	/	/
Oc1c(I)cc(Cl)c2cccnc12	.	.	?	.	.	7.9µM
CCC(=O)N1c2ccc(S(=O)(=O)CCC(=O)NCc3cccc(OC)c3)cc2CC1C (configuration not stated)	.	/	.	/	.	.
COc1ccc(CN(CC(O)COCc2ccccc2)S(=O)(=O)c2ccccc2Br)cc1OC (configuration not stated)	.	/	.	.	.	.
COCCn1c(=O)c(-c2cc(F)cc(F)c2)nc2cnc(N(C)C)nc21	/	.	.	/	/	/
CCOc1ccccc1NC(=O)CCS(=O)(=O)c1ccc(Br)cc1	.	.	.	30µM	.	.
CCOCCCNC(=O)/C(C#N)=C/c1ccc([N+](=O)[O-])o1	.	.	.	?	.	3.2µM
Cc1ccc(NC(=O)COC(=O)C2CC3C=CC2C3)cc1S(=O)(=O)N1CCCCC1 (configuration not stated)	.	.	.	21µM	.	.
CC(C)(C)NC(=O)C1C(c2ccc(C(F)(F)F)cc2)=Nc2ccccc2N1C(=O)c1cccc2ccccc12 (configuration not stated)	/	/	/	.	/	/
O=C(NN1C(=O)/C(=C/C=C/c2ccco2)SC1=S)c1ccncc1	.	7.94µM	.	4.74µM	.	12.6µM
O=C(c1ccccc1)C1CN(Cc2ccccc2)CCC1(O)c1ccccc1 (configuration not stated)	.	.	.	.	.	7.08µM
CCCCC[C@@H](/C=C/C1C(=O)C=C[C@H]1C/C=C\CCCC(=O)OC)OC(C)=O (some centres not stated)	?	/	10µM	.	.	?
Cc1cccc(C(=O)NC(=S)Nc2ccc(S(=O)(=O)N3CCN(C)CC3)cc2)c1	.	.	.	21µM	.	?
C=C(C1=CCN(S(=O)C(C)(C)C)[C@H]1CCO)c1ccccc1 (some centres not stated)	.	/	.	.	.	?
Cc1nnc(N/N=C/C(C)c2ccccc2)[nH]c1=O (configuration not stated)	.	79µM	.	.	.	.
Cc1cc(NC(=O)c2ocnc2C)no1	.	.	?	23.8µM	.	.
CC1=Nn2c(nnc2C2CCCCC2)SC1	.	79µM	.	.	.	.
CNC(=O)CSc1nnc(NC(=O)C2CC(=O)N(c3ccccc3OC)C2)s1 (configuration not stated)	.	50µM	.	?	.	.
C=CCn1c(=O)c2ccccc2n2c(SCC(=O)c3ccccc3)nnc12	.	.	.	24µM	.	.
Cc1cc(C)cc(NC(=O)CSc2ccc(-c3ccco3)nn2)c1	.	22.4µM	.	?	.	.
Cc1ccc(N(C(=O)CNC(=O)c2ccco2)C(C(=O)NCC2CCCO2)c2ccccc2)c(C)c1 (configuration not stated)	.	.	.	.	.[0.0914 µM]	.
COc1cc(CNc2ccc(N3CCN(C(C)=O)CC3)cc2)ccc1OCc1ccc(F)cc1	.	.	.	.	.	.
